Shown are actives, neighbours in structure and some others; about 3.3% of the full set was active somewhere.
697 NFkB inh: lowers PMA/ionomycin-induced NF-kB signal in 697 B cells. 697 B-cell NF-kB luciferase reporter, 16 h. 0.33% of 330,000 active. inhibition, % at 4 µM; in the data active = inhibition above about 35%
esBAF inh: SWI/SNF esBAF complex inhibition; mouse ES cells, Bmi1-luciferase knock-in reporter, 24 h; 100% = twice the neutral-well signal; reporter increase, % at 12.5 µM; 2% of 350,000 active; AID 602393; in the data active = activation above about 40%;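 note: 0% = median of the plate's neutral control wells and 100% = double that signal; a rise in the Bmi1 reporter signal indicates esBAF inhibition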
Gli-Sufu block: blocks Gli-Sufu signaling in a luciferase reporter | Sufu-KO-LIGHT fibroblasts, Gli luciferase reporter luminescence | AID 588413 | 0.74% of 340,000 active | inhibition, % at 5 µM;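 active = inhibition above about 55%, limit read from the data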;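 note: 0% = DMSO-treated cells and 100% = wells with medium but no cells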
Jurkat NFkB inh: lowers PMA/ionomycin-induced NF-kB signal in Jurkat cells | inhibition, % at 4 µM | PMA/ionomycin-induced NF-kB luciferase reporter, luminescence | 0.53% of 330,000 active; in the data active = inhibition above about 50%
SMARCA2 activ: activators of SMARCA2 function; 1% of 370,000 active; MG213 cells, MMTV-luciferase reporter, dexamethasone, overnight; activation, % at 9.1 µM; in the data active = activation above about 7.8%;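 note: 0% = vehicle wells and 100% = reference activator wells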
Starred values were filed as active, the others as inactive; . = no result given.

SMILES | 697 NFkB inh | esBAF inh | Gli-Sufu block | Jurkat NFkB inh | SMARCA2 activ
C[C@H](CO)N1C[C@H](C)[C@@H](CN(C)S(=O)(=O)c2cccs2)Oc2ccc(NC(=O)Cc3ccccc3)cc2CC1=O | . | 4 | . | . | .
COc1ccnc(CSC(N)=Nc2ccc(F)cc2)c1 | 3 | 56* | -31 | -5 | 5
Cc1nc(N2CCN(c3ccccc3)CC2)nc2c1C(=O)CCC2 | 27 | 4 | 10 | -11 | -3
CC(C)CC(=O)NC(=S)Nc1ccc(Cl)cn1 | -29 | 49* | -39 | -12 | 4
COc1ccc(-c2coc3cc(O[C@@H]4O[C@H](CO)[C@@H](O)[C@H](O)[C@H]4O)ccc3c2=O)cc1 | -129 | 64* | -78 | -36 | 6
CCOc1ccc(N/C=C/C(=O)c2ccc3ccccc3c2)c([N+](=O)[O-])c1 | -62 | 50* | -65 | -92 | .
CCSc1nc(N)nc(-c2cccs2)c1C#N | -23 | 49* | -22 | -18 | 3
CNC1=C(N(C(C)=O)c2ccc(Br)cc2)C(=O)c2ccccc2C1=O | . | . | 94* | . | -9
O=C(/C=C\c1ccccc1OC(=O)c1ccccc1F)c1cc2ccccc2o1 | -89 | 49* | 1 | -85 | 4
CCCCc1c(C)nn(-c2nnc3c4ccccc4n(C)c3n2)c1C | -34 | 48* | -24 | -11 | -3
OC(c1ccc(F)cc1)c1ncc(-c2ccc3ccccc3c2)[nH]1 (stereo not given) | . | 76* | . | . | 7
CCOC(=O)c1ccc(NC(=O)c2ccco2)cc1 | -92 | 72* | -60 | -74 | 6
CO[C@H]1CN(C)C(=O)c2ccc(NS(=O)(=O)c3cn(C)cn3)cc2OC[C@@H](C)N(CCC(F)(F)F)C[C@H]1C | . | -7 | . | . | .
C[C@@H]1CN([C@@H](C)CO)C(=O)c2cc(NC(=O)C3CCCCC3)ccc2O[C@@H](C)CCCCO[C@H]1CN(C)C(=O)Cc1ccccc1 | . | 9 | . | . | .
Cc1ccc2nc(NC(=O)Cc3cccs3)sc2c1 | -107 | 38 | -58 | -95 | -1
CN1C(=O)c2cc(NC(=O)c3cncs3)ccc2OC[C@H]2O[C@@H](CC(=O)Nc3ccccc3F)CC[C@@H]21 | . | 0 | . | . | .
CN(C)C(=O)C[C@H]1CC[C@H](NC(=O)C2CCOCC2)[C@H](CO)O1 | . | 3 | . | . | .
O=C(OCc1nc2ccccc2s1)c1ccc(Br)s1 | -1 | 10 | -1 | 3 | 5
C#CCn1c(=NC(=O)c2ccc(Br)s2)sc2cccc(OC)c21 | -27 | 54* | -14 | -48 | 1
O=C(Oc1ccc(-c2ccccc2)cc1)N1CCOCC1 | -79 | 62* | -51 | -94 | 2
CC(=O)N/N=C\c1ccccc1OC/C=C/c1ccccc1 | -91 | 70* | -101 | -78 | -3
CC(C)NC(=O)N(C)C[C@@H]1Oc2cc(C3=CCCC3)ccc2S(=O)(=O)N([C@H](C)CO)C[C@@H]1C | . | -5 | . | . | .
Clc1ccc(-c2cn3c(n2)SCC3)cc1 | -174 | 56* | -86 | -83 | 2
CC1(C)CC(=O)C=C(c2ccc(-c3ccc(OC(F)(F)F)cc3)cc2)C1=O | . | 56* | . | . | 1
O=C(NC1CCCCC1)c1cccc2c1C(=O)c1ccc(N3CCCC3)cc1S2(=O)=O | 5 | 14 | -6 | -1 | 0
SMILES | 697 NFkB inh | esBAF inh | Gli-Sufu block | Jurkat NFkB inh | SMARCA2 activ
CCSc1nnc(NC(=O)c2cc3c(s2)CCCC3)s1 | -54 | 54* | -56 | -60 | -1
COc1ccc(-n2c(C)cc(=O)c3c2CC(C)(C)CC3=O)cc1 | 6 | 0 | 11 | 11 | 7.9*
C(=C/c1nccc2c1[nH]c1ccccc12)/c1ccc2c(c1)OCO2 | . | 76* | -30 | . | 0
C[C@H](CO)N1C[C@H](C)[C@@H](CN(C)S(=O)(=O)c2ccc(F)cc2)OCCCC[C@H](C)Oc2ccc(NC(=O)C3CCCCC3)cc2C1=O | . | 4 | . | . | .
COCCCNC(=S)N/N=C/c1ccccc1O | -51 | 49* | 7 | -4 | -4
COc1ccc(/C=N/NC(=O)CN2CCCC2)cc1 | -3 | 2 | -1 | -7 | 2
COCC#Cc1ccc2c(c1)O[C@@H](CN(C)C(=O)Nc1ccc(OC)cc1)[C@@H](C)CN([C@H](C)CO)S2(=O)=O | . | 3 | . | . | .
COCCNc1nc2sc3c(c2c(=O)n1Cc1ccco1)CCCCC3 | -167 | 75* | -56 | -69 | 7
CCCOc1ccc(C(=O)NCCCn2ccnc2)cc1 | 22 | 2 | 1 | -10 | 1
COc1cc(OC)cc(-c2nc(-c3ccccc3)no2)c1 | -92 | 48* | -55 | -78 | -2
Cc1ccc(C(=O)CCNc2ccccc2)o1 | -47 | 52* | -10 | -47 | 4
COc1cccc2cc(C(=O)N3CCc4ccccc4C3)c(=O)oc12 | 8 | 78* | -1 | -7 | 4
C[C@@H]1CN([C@@H](C)CO)S(=O)(=O)c2ccc(C3=CCCC3)cc2O[C@@H]1CN(C)Cc1ccccc1F | . | -18 | . | . | .
COc1cc(/C=N/NC(=S)NC2CC3CC2C2C=CCC32)ccc1O (stereo not given) | -117 | 48* | -15 | -7 | 5
COC(=O)C[C@@H]1CC[C@H](NS(=O)(=O)c2ccccc2F)[C@H](CO)O1 | . | 5 | . | . | .
Cc1ccccc1/C=C1\CCCc2ccccc2C1=O | -172 | 82* | -102 | -131 | 4
COc1ccccc1-c1ccc2n(c1=O)C[C@@H]1[C@@H](CO)[C@H](C(=O)NC3CCC3)N(C(=O)C3CCC3)[C@H]21 | . | 3 | . | . | .
O=C(Nc1ccc(NC(=O)c2ccccc2)nc1)c1ccncc1 | -21 | 43* | -15 | -17 | 0
CCn1c(NC(=O)c2ccco2)c(-c2ccccc2Cl)c(=O)c2ccccc21 | 9 | 2 | 5 | 12 | 8.0*
Cc1ccc(-c2cc(C(=O)NCc3ccccn3)c3ccccc3n2)cc1C | -28 | 48* | 5 | -15 | 5
CC1CCc2c(C(=O)Nc3ccccn3)csc2C1 (stereo not given) | -63 | . | -84 | -106 | 3
CCc1cc(CNC(=O)CCc2nnc(CCCc3ccccc3)o2)on1 | -61 | 57* | -22 | -57 | 5
COc1ccc(Nc2nc(N)nc(CSC(=S)N3CCOCC3)n2)cc1 | -42 | 49* | -50 | -29 | 7
C[C@@H]1CN([C@@H](C)CO)C(=O)c2cc(NS(=O)(=O)c3cn(C)cn3)ccc2O[C@@H](C)CCCCO[C@H]1CN(C)Cc1ccc(C(F)(F)F)cc1 | . | 0 | . | . | .
Cc1cnc(NC(=O)c2sc3ccccc3c2Cl)s1 | -179 | . | -94 | -57 | 4
O=C(Nc1cccc2cccnc12)c1ccc2c(c1)OCCO2 | -20 | 48* | -34 | -53 | 3
O=C1COc2ccc(C(=O)COC(=O)c3ccccc3[N+](=O)[O-])cc2N1 | 6 | 77* | -11 | 9 | 2
CN(C)c1ccc(/C=N/NC(=O)COc2ccccc2)cc1 | -5 | 15 | -23 | -25 | 4
CC(C)NC(=O)N(C)C[C@@H]1Oc2ccc(NS(=O)(=O)c3ccc(Cl)cc3)cc2C(=O)N([C@@H](C)CO)C[C@@H]1C | . | -3 | . | . | .

Assay outcomes: PubChem, several laboratories
